Data from PubChem BioAssay (NCI).
Compounds without any hit were thinned out: in the full panel of roughly 83,000, 20% have a hit.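 Cell lines were cultured in 96-well plates, exposed to a single compound concentration, and assessed for percent growth 48 hours later.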 A number with no mark means an inactive call. Active and inactive are the calls of the source. How the source made its calls: active means growth percent below 10; inactive means the rest.

Tests used:
Experiment in all cases: NCI-60 one-dose screen, 48 h (100 = growth as untreated, 0 = no growth, -100 = all killed)
[1] = system: SK-MEL-2 melanoma; settings: 10 µM
[2] = system: EKVX NSCLC; settings: 10 µM
[3] = system: SN12C renal; settings: 10 µM
[4] = system: UO-31 renal; settings: 10 µM
[5] = system: TK-10 renal; settings: 10 µM unless noted
[6] = system: ACHN renal; settings: 10 µM
[7] = system: CAKI-1 renal; settings: 10 µM
[8] = system: A498 renal; settings: 10 µM
[9] = system: CCRF-CEM leukemia; settings: 10 µM
[10] = system: MOLT-4 leukemia; settings: 10 µM
[11] = system: SR leukemia; settings: 10 µM
[12] = system: RPMI-8226 leukemia; settings: 10 µM
[13] = system: OVCAR-8 ovarian; settings: 10 µM
[14] = system: OVCAR-5 ovarian; settings: 10 µM
[15] = system: OVCAR-4 ovarian; settings: 10 µM
[16] = system: SK-OV-3 ovarian; settings: 10 µM
[17] = system: IGROV1 ovarian; settings: 10 µM
[18] = system: OVCAR-3 ovarian; settings: 10 µM
[19] = system: HS 578T breast; settings: 10 µM
[20] = system: NCI/ADR-RES ovarian; settings: 10 µM

Row | Compound | growth [1] | growth [2] [%] | growth [3] [%] | growth [4] [%] | growth [5] [%] | growth [6] [%] | growth [7] | growth [8] [%] | growth [9] | growth [10] [%] | growth [11] | growth [12] | growth [13] [%] | growth [14] [%] | growth [15] [%] | growth [16] [%] | growth [17] | growth [18] | growth [19] [%] | growth [20]
1 | Nc1ccccc1C(=O)Nc1ccc(Cl)cc1Cl | 112% | 99.5 | 103 | 52.4 | 118 | 94 | 69.1% | 107 | 90.3% | 77.7 | 50% | 63.9% | 83.1 | 100 | 87.5 | 99.2 | 35.9% | 93.7% | 87.4 | 90.7%
2 | C[N+](C)(C)C(=O)c1ccccc1 | 98.6% | 108 | 95.8 | 85.9 | 102 | 107 | 99.9% | 98 | 104% | 103 | 102% | 111% | 113 | 98.7 | 115 | 104 | 115% | 113% | 118 | 113%
3 | COc1ccc(C(O)c2ccccc2)cc1 (stereo not given) | 112% | 101 | 104 | 81.9 | 101 | 106 | 100% | 102 | 106% | 94.1 | 102% | 108% | 97.3 | 102 | 92.6 | 99.2 | 99.3% | 107% | 108 | 105%
4 | O=C1Cc2cc(O)ccc2O1 | 101% | 104 | 102 | 83.7 | 115 | 105 | 103% | 92.7 | 94% | 91.2 | 91.8% | 96.1% | 102 | 113 | 118 | 99.8 | 104% | 120% | 119 | 107%
5 | c1ncc2[nH]cnc2n1 | 84.6% | 126 | 97.1 | 83.5 | 103 | 95.1 | 94.8% | 79.1 | 88.7% | 80.8 | 100% | 91.9% | 95.6 | 96.7 | 110 | 90.8 | 92% | 110% | 114 | 104%
6 | C[C@]12CC[C@@H]3c4ccc(OCC(=O)O)cc4CC[C@H]3[C@@H]1CCC2=O | 105% | 117 | 102 | 86.1 | 103 | 96.9 | 113% | 78.1 | 116% | 86.2 | 88.5% | 121% | 109 | 107 | 95.8 | 115 | 107% | 101% | 95.5 | 96.4%
7 | Oc1ccc(N=Nc2ccc(Br)cc2)c(O)c1 | -5.42% (active) | 47.4 | 54.1 | 30.3 | 39.2 | 49.8 | 3.01% (active) | 23.5 | -20% (active) | 21.2 | -8.8% (active) | -37.3% (active) | 24.1 | 80.7 | 33.7 | 25.7 | -15.3% (active) | -65.2% (active) | 10.4 | -55.4% (active)
8 | CC(C)CCOC(=O)c1ccccc1 | 106% | 110 | 102 | 92 | 101 | 111 | 97.1% | 97.7 | 109% | 98.7 | 107% | 118% | 99.4 | 105 | 107 | 104 | 102% | 107% | 105 | 107%
9 | CC(=O)OC1CC2C(C)(C)OC3CC(=O)OCC32C2CCC3(C)C(=CCC3c3ccoc3)C12C (stereo not given) | 99.5% | 102 | 105 | 86.9 | 107 | 101 | 98.7% | 110 | 101% | 90.8 | 91.1% | 72.8% | 108 | 95.9 | 105 | 108 | 58.2% | 93.8% | 93.6 | 124%
10 | OC(c1ccccn1)C(O)c1ccccn1 (stereo not given) | 108% | 124 | 91.5 | 89 | 108 | 98.2 | 116% | 95.9 | 104% | 95.1 | 98.7% | 108% | 102 | 90.7 | 107 | 103 | 97.9% | 113% | 111 | 111%
11 | Cc1cc(=O)[nH]c(NN=C2CCCC2)n1 | 107% | 107 | 104 | 91.2 | 122 | 108 | 100% | 129 | 102% | 101 | 103% | 107% | 112 | 99.4 | 114 | 103 | 107% | 110% | 121 | 121%
12 | CCOC(=O)CCCC(=O)OCC | 111% | 108 | 114 | 89.7 | 101 | 105 | 95.2% | 92.1 | 110% | 101 | 102% | 113% | 103 | 101 | 101 | 96.7 | 102% | 102% | 96.2 | 106%
13 | Oc1ccccc1-c1nnco1 | 96.4% | 107 | 83.2 | 55 | 95.4 | 83 | 100% | 75.9 | 89% | 90.1 | 90.4% | 86.8% | 98.9 | 107 | 83.1 | 91.1 | 86.3% | 101% | 45.1 | 93.1%
14 | O=C1c2ccccc2C(=O)N1OCc1ccccc1 | 96.7% | 98.7 | 110 | 79.1 | 133 | 101 | 95.2% | 134 | 97.3% | 93.7 | 93.4% | 102% | 105 | 97.2 | 105 | 99.2 | 94.4% | 105% | 113 | 116%
15 | COc1cc(/C=C(\C#N)C(=O)c2ccccc2)ccc1OCc1ccccc1 | 127% | 107 | 102 | 79.7 | 109 | 102 | 96.5% | 87.9 | -32.5% (active) | 106 | 109% | 107% | 108 | 103 | 106 | 107 | 91.1% | 101% | 97.5 | 98.4%
